# According to the supplement of paper PMC12282887:
# ± gives the standard deviation of the averaged measurements.
# Legend:
# Assay in all cases: promoter activity interaction Z-score (Lux/OD deviation from empty-vector control); higher = stronger promoter induction by the compound
# [1] = system: E. coli BW25113 acrABp lux reporter
# How it was run: (§1)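 Reporter strains of E. coli BW25113 grew at 37°C in 40 µl LB Lennox in 384-well plates. Readings of OD600 and luminescence were taken every 30 min over 12 h, integrated over 0–8 h (wild type) or 1–9 h (deletion strains), and wells below 10% of the median growth value were excluded. Scores are Z-transformed residuals of growth-normalised luminescence from a fit against a control.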
# [2] = system: E. coli BW25113 micFp lux reporter
# How it was run: as §1
# [3] = system: E. coli BW25113 ompFp lux reporter
# How it was run: as §1
# [4] = system: E. coli BW25113 robp lux reporter
# How it was run: as §1
# [5] = system: E. coli BW25113 soxSp lux reporter
# How it was run: as §1
# [6] = system: E. coli BW25113 tolCp lux reporter
# How it was run: as §1
# [7] = 32.1 µg/ml, genetic background: wild type
# [8] = 32.1 µg/ml, genetic background: ΔmarA
# [9] = 32.1 µg/ml, genetic background: Δrob
# [10] = 32.1 µg/ml, genetic background: ΔsoxS
# [11] = 64.2 µg/ml, genetic background: wild type
# [12] = 64.2 µg/ml, genetic background: ΔmarA
# [13] = 64.2 µg/ml, genetic background: Δrob
# [14] = 64.2 µg/ml, genetic background: ΔsoxS
# [15] = 128.4 µg/ml, genetic background: wild type
# [16] = 128.4 µg/ml, genetic background: ΔmarA
# [17] = 128.4 µg/ml, genetic background: Δrob
# [18] = 128.4 µg/ml, genetic background: ΔsoxS
# [19] = 256.8 µg/ml, genetic background: wild type
# [20] = 256.8 µg/ml, genetic background: ΔmarA
# [21] = 256.8 µg/ml, genetic background: Δrob
# [22] = 256.8 µg/ml, genetic background: ΔsoxS
compound,measurement,setting,value
CN(C)C(=O)C(CCN1CCC(O)(c2ccc(Cl)cc2)CC1)(c1ccccc1)c1ccccc1 [Loperamide],promoter activity interaction Z-score,[1]; [7],0.0421 ± 0.17
same,promoter activity interaction Z-score,[1]; [8],0.36 ± 0.083
same,promoter activity interaction Z-score,[1]; [9],-0.0142 ± 0.12
same,promoter activity interaction Z-score,[1]; [10],0.372 ± 0.34
same,promoter activity interaction Z-score,[1]; [11],-0.16 ± 0.23
same,promoter activity interaction Z-score,[1]; [12],0.126 ± 1.6
same,promoter activity interaction Z-score,[1]; [13],-0.00894 ± 0.11
same,promoter activity interaction Z-score,[1]; [14],0.114 ± 0.11
same,promoter activity interaction Z-score,[1]; [15],-0.237 ± 0.23
same,promoter activity interaction Z-score,[1]; [16],0.287 ± 0.52
same,promoter activity interaction Z-score,[1]; [17],-0.146 ± 0.17
same,promoter activity interaction Z-score,[1]; [18],0.111 ± 0.11
same,promoter activity interaction Z-score,[1]; [19],0.213 ± 0.0047
same,promoter activity interaction Z-score,[1]; [20],-1.07 ± 0.54
same,promoter activity interaction Z-score,[1]; [21],0.0923 ± 0.42
same,promoter activity interaction Z-score,[1]; [22],-0.358 ± 0.52
same,promoter activity interaction Z-score,[2]; [7],0.145 ± 0.076
same,promoter activity interaction Z-score,[2]; [8],0.0394 ± 0.035
same,promoter activity interaction Z-score,[2]; [9],0.0787 ± 0.17
same,promoter activity interaction Z-score,[2]; [10],-0.0846 ± 0.15
same,promoter activity interaction Z-score,[2]; [11],0.186 ± 0.1
same,promoter activity interaction Z-score,[2]; [12],0.0703 ± 0.0014
same,promoter activity interaction Z-score,[2]; [13],0.0931 ± 0.092
same,promoter activity interaction Z-score,[2]; [14],-0.0463 ± 0.045
same,promoter activity interaction Z-score,[2]; [15],0.0787 ± 0.19
same,promoter activity interaction Z-score,[2]; [16],0.0574 ± 0.025
same,promoter activity interaction Z-score,[2]; [17],0.0936 ± 0.24
same,promoter activity interaction Z-score,[2]; [18],-0.14 ± 0.12
same,promoter activity interaction Z-score,[2]; [19],-0.186 ± 0.52
same,promoter activity interaction Z-score,[2]; [20],-0.0712 ± 0.25
same,promoter activity interaction Z-score,[2]; [21],-0.12 ± 0.022
same,promoter activity interaction Z-score,[2]; [22],-0.469 ± 0.21
same,promoter activity interaction Z-score,[3]; [7],-0.00512 ± 0.32
same,promoter activity interaction Z-score,[3]; [8],0.262 ± 0.052
same,promoter activity interaction Z-score,[3]; [9],0.0272 ± 0.031
same,promoter activity interaction Z-score,[3]; [10],-0.21 ± 0.06
same,promoter activity interaction Z-score,[3]; [11],0.0346 ± 0.0034
same,promoter activity interaction Z-score,[3]; [12],-0.0766 ± 0.0049
same,promoter activity interaction Z-score,[3]; [13],-0.471 ± 0.21
same,promoter activity interaction Z-score,[3]; [14],-0.28 ± 0.26
same,promoter activity interaction Z-score,[3]; [15],-0.593 ± 0.28
same,promoter activity interaction Z-score,[3]; [16],-0.537 ± 0.65
same,promoter activity interaction Z-score,[3]; [17],-1.29 ± 0.17
same,promoter activity interaction Z-score,[3]; [18],-1.21 ± 0.3
same,promoter activity interaction Z-score,[3]; [19],0.202 ± 0.2
same,promoter activity interaction Z-score,[3]; [20],0.819 ± 0.3
same,promoter activity interaction Z-score,[3]; [21],-0.591 ± 0.47
same,promoter activity interaction Z-score,[3]; [22],0.54 ± 0.76
same,promoter activity interaction Z-score,[4]; [7],-0.195 ± 0.23
same,promoter activity interaction Z-score,[4]; [8],-0.672 ± 0.52
same,promoter activity interaction Z-score,[4]; [9],0.735 ± 0.061
same,promoter activity interaction Z-score,[4]; [10],0.0686 ± 0.097
same,promoter activity interaction Z-score,[4]; [11],0.0117 ± 0.077
same,promoter activity interaction Z-score,[4]; [12],-0.171 ± 0.68
same,promoter activity interaction Z-score,[4]; [13],0.22 ± 0.015
same,promoter activity interaction Z-score,[4]; [14],0.000621 ± 0.037
same,promoter activity interaction Z-score,[4]; [15],-0.524 ± 0.45
same,promoter activity interaction Z-score,[4]; [16],-0.323 ± 0.55
same,promoter activity interaction Z-score,[4]; [17],-0.996 ± 0.2
same,promoter activity interaction Z-score,[4]; [18],-0.571 ± 0.73
same,promoter activity interaction Z-score,[4]; [19],-1.15 ± 0.5
same,promoter activity interaction Z-score,[4]; [20],-0.901 ± 1.4
same,promoter activity interaction Z-score,[4]; [21],-2.1 ± 0.29
same,promoter activity interaction Z-score,[4]; [22],-1.78 ± 0.21
same,promoter activity interaction Z-score,[5]; [7],0.154 ± 0.15
same,promoter activity interaction Z-score,[5]; [8],-0.043 ± 0.059
same,promoter activity interaction Z-score,[5]; [9],0.355 ± 0.12
same,promoter activity interaction Z-score,[5]; [10],0.325 ± 0.045
same,promoter activity interaction Z-score,[5]; [11],-0.0625 ± 0.16
same,promoter activity interaction Z-score,[5]; [12],-0.0378 ± 0.015
same,promoter activity interaction Z-score,[5]; [13],0.149 ± 0.035
same,promoter activity interaction Z-score,[5]; [14],-0.0736 ± 0.2
same,promoter activity interaction Z-score,[5]; [15],0.0173 ± 0.089
same,promoter activity interaction Z-score,[5]; [16],0.196 ± 0.047
same,promoter activity interaction Z-score,[5]; [17],-0.0928 ± 0.32
same,promoter activity interaction Z-score,[5]; [18],-0.2 ± 0.021
same,promoter activity interaction Z-score,[5]; [19],-0.236 ± 0.14
same,promoter activity interaction Z-score,[5]; [20],-0.217 ± 0.25
same,promoter activity interaction Z-score,[5]; [21],-0.0806 ± 0.13
same,promoter activity interaction Z-score,[5]; [22],-0.169 ± 0.064
same,promoter activity interaction Z-score,[6]; [7],-0.194 ± 0.29
same,promoter activity interaction Z-score,[6]; [8],-0.0191 ± 0.39
same,promoter activity interaction Z-score,[6]; [9],-0.0299 ± 0.8
same,promoter activity interaction Z-score,[6]; [10],-0.292 ± 0.62
same,promoter activity interaction Z-score,[6]; [11],0.0244 ± 0.6
same,promoter activity interaction Z-score,[6]; [12],0.821 ± 0.86
same,promoter activity interaction Z-score,[6]; [13],-0.356 ± 0.33
same,promoter activity interaction Z-score,[6]; [14],0.551 ± 0.73
same,promoter activity interaction Z-score,[6]; [15],-0.426 ± 0.95
same,promoter activity interaction Z-score,[6]; [16],-0.198 ± 0.95
same,promoter activity interaction Z-score,[6]; [17],-0.855 ± 0.25
same,promoter activity interaction Z-score,[6]; [18],-0.596 ± 0.53
same,promoter activity interaction Z-score,[6]; [19],0.39 ± 0.18
same,promoter activity interaction Z-score,[6]; [20],0.271 ± 1.2
same,promoter activity interaction Z-score,[6]; [21],0.764 ± 1
same,promoter activity interaction Z-score,[6]; [22],0.351 ± 0.69
